High-throughput results deposited in PubChem by ICCB-Longwood Screening Facility, Harvard Medical School.
Many of the other results were omitted from the sample, so hits are more common in it than they were.
CapD inh: Bacillus anthracis CapD inhibitors, primary screen, biochemical, fluorescence intensity; CapD gamma-glutamyltranspeptidase (Bacillus anthracis Ames Ancestor); 0.23% of 140,000 active; z-score (test concentration not listed); purified CapD enzyme, fluorescence intensity read-out; active compounds read low; in the data active means z-score mostly below about -2.9, no sharp cut-off; inactive means mostly above about -1.9
Numbers stand for hits; – = inactive.

SMILES	CapD inh
CCc1ccc(N=c2oc3c(C)ncc(CO)c3cc2C(N)=O)cc1	–
Oc1c(C(c2ccccn2)N2CCCCC2)ccc2cccnc12 (configuration not stated)	–
O=C(O)CCN1C(=O)/C(=C\c2ccccc2)SC1=S	–
O=C(O)CCCC(=O)Nc1cccc2ccccc12	–
FC(F)(F)c1cc(/C=C/c2noc(CN3CCCCCC3)n2)cc(C(F)(F)F)c1	–
S=C(N/N=C\c1ccco1)Nc1ccccc1	–
CC(=O)Nc1ncnc2sc3c(c12)CCCC3	-8.8
CCO/C=C1\SC(=S)N(/N=C/c2cccc(Cl)c2)C1=O	-4.4
O=C(Cc1ccccc1)c1ccc(O)cc1	–
FC(F)(F)c1cccc(-c2[nH]ncc2-c2ccnc3ccccc23)c1	–
Cn1cccc1/C=C1\CS/C(=C\c2cccn2C)C1=O	–
COc1ccccc1/C=C1/SC(=S)NC1=O	–
CCCCn1c(/N=C/c2nc3ccccc3n2C)nc2ccccc21	–
